Bioassay records as filed in PubChem.
Rab9 prom act = qHTS Assay for Rab9 Promoter Activators; Huh7 Rab9 promoter-luciferase reporter, luminescence, 24 h; Potency, µM (titrated, usually from 9.22 µM), usual class: activators; 320,000 compounds, 2.8% hits; AID 485297, 2010; also: nearly all actives have a fitted effect of over 60% in size
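Cells were plated at 1500 per well in reduced-serum medium with 10% FBS and left 2 h. Compound in DMSO was then added for 24 h at 37 °C. Reporter signal was read by luminescence after 10 min with luciferase detection reagent.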
ELG1 genotox = qHTS screen for small molecules that induce genotoxicity in human embryonic kidney (HEK293T) cells expressing luciferase-tagged ELG1; HEK293T ELG1-luciferase reporter, luminescence, 16 h; Potency, µM (series often up to 46 µM), usual class: activators; 330,000 compounds, 1.3% hits; AID 504466, 2011; also: nearly all actives have a fitted effect of over 60% in size
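HEK293T cells expressing luciferase-tagged ELG1 were exposed to compound or DMSO vehicle for 16 hr at 37 °C and 5% CO2. Luciferase activity was then measured with ONE-Glo after 30 min at room temperature.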
SMN2 splice enh = qHTS Assay for Enhancers of SMN2 Splice Variant Expression. Potency, µM (doses to about 46.1 µM), actives largely listed as activators. AID 1458, 2008. 210,000 compounds, 2.8% hits. HEK293 SMN2-luciferase splicing reporter, luminescence, 30-36 h; also: nearly all actives have a fitted effect of over 55% in size
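qHTS luciferase splicing reporter: luminescence rises when SMN2 exon 7 is included in transfected HEK293 cells. Compound exposure lasted 30-36 h at 37C, with 4.5 mM final sodium butyrate as control, followed by a ONE-Glo read.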
FLuc modulator = qHTS profiling assay for firefly luciferase inhibitor/activator using purifed enzyme and Km concentrations of substrates (counterscreen for miR-21 project); Luciferin 4-monooxygenase (Photinus pyralis), P08659; purified FLuc, Km substrates, luminescence inhibition; Potency, µM (doses to about 57.5 µM), usual class: inhibitors; 360,000 compounds, 6.9% hits; also: nearly all actives have a fitted effect of over 55% in size
Target sequence (P08659 whole entry, looked up): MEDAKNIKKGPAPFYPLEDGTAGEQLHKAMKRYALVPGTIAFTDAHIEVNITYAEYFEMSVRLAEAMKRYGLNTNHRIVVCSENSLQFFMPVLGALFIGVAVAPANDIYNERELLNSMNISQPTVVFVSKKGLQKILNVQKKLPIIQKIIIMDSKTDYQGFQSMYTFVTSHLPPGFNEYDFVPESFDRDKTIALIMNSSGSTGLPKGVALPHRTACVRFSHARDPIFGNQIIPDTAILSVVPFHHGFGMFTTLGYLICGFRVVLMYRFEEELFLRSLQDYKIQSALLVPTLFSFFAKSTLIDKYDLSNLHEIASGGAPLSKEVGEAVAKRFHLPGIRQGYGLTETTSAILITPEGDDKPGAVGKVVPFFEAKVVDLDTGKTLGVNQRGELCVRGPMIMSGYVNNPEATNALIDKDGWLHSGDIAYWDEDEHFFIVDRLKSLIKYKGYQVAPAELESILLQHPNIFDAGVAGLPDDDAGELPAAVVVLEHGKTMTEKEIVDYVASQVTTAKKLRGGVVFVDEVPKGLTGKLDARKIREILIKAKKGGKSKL
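Purified P. pyralis luciferase, 10 nM final, with Km-level 10 uM D-luciferin and 10 uM ATP in 50 mM Tris acetate pH 7.5, 10 mM Mg acetate, 0.01% Tween-20, 0.05% BSA; 6-point qHTS titration about 60 µM downward; luminescence read.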
NPC1 promoter act = qHTS Assay for NPC1 Promoter Activators | Huh7 NPC1 promoter luciferase reporter, 24 h | Potency, µM (doses to about 9.22 µM), usual class: activators | 320,000 compounds, 2.4% hits | AID 485313, 2010; also: nearly all actives have a fitted effect of over 60% in size
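Readout is luciferase luminescence, reflecting NPC1 promoter activation in stably transfected Huh7 cells after 24 h compound exposure at 37 °C in reduced-serum medium with 10% FBS.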
ELG1 repair inh = qHTS screen for small molecules that inhibit ELG1-dependent DNA repair in human embryonic kidney (HEK293T) cells expressing luciferase-tagged ELG1; Potency, µM (top dose mostly 46.1 µM), most hits filed as inhibitors; 330,000 compounds, 2.3% hits; HEK293T ELG1-luciferase reporter, luminescence, 16 h; DNA damage induced by 5-fluorouridine; also: nearly all actives have a fitted effect of over 55% in size
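5-Fluorouridine DNA damage + compound/DMSO, 2,000 cells/well, 16 h, 37 °C/5% CO2. ONE-Glo, 30 min RT, luminescence. Readout = decrease in reporter signal.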
A number is an active result; i = inactive; ? = inconclusive; nt = no result given; [ ] = remark or other dose. Only some compounds are listed: those with a hit (about 9.2% of all), similar ones and a draw of the others. Calls follow the shape of the dose curve; as a rule, active = well fitted curve in the direction sought with a large enough effect; inconclusive = small, poorly fitted or top-dose-only effect, or another doubt; inactive = no such curve, though single readings can be large; an effect the other way counts as inactive or inconclusive.

SMILES | Rab9 prom act | ELG1 genotox | SMN2 splice enh | FLuc modulator | NPC1 promoter act | ELG1 repair inh
Nc1c(C(=O)Nc2cccc(Br)c2)sc2nc3c(cc12)N1CCC3CC1 | nt | nt | i | 12µM | nt | nt
Cc1cccc(OCCn2c(=O)oc3ccc(C)cc32)c1 | ? | ? | nt | 19µM | i | ?
COc1ccc(C/C(=N\OC(C)=O)c2ccc(OC)cc2)cc1 | i | i | nt | 0.601µM | i | ?
Cc1ccc(/C=C2\C(=O)NC(=S)N(c3ccc(F)cc3)C2=O)o1 | i | i | nt | ? | i | i
NC1=NC([S][Hg][c]2ccc(N)cc2)c2ncn([C@@H]3O[C@H](CO)[C@@H](O)[C@@H]3O)c2N1 (some centres undefined) | nt | nt | i[9.22 µM] | nt | nt | nt
Cn1c(C(=O)N2CCN(c3nc4ccccc4s3)CC2)cc2sccc21 | i | i | nt | i[2.3 µM] | i | ?
Cc1cc(C(=O)CS(=O)(=O)c2ccc(F)cc2)cc(C)c1OC(=O)N(C)C | 2.82µM | ? | i | 10.7µM | 3.98µM | ?
c1ccc(NC2=Nc3ccccc3CC2)cc1 | ? | 16.4µM | i | ? | ? | ?
COc1cc(/C=C/[N+](=O)[O-])ccc1O | i | i | ? | ? | i | 23.1µM
CN1Cc2c(ccc3c2OCO3)C2C(O)Cc3cc4c(cc3C21)OCO4 (centres undefined) | nt | nt | i | nt | nt | nt
CN(C(=O)Oc1ccc(F)cc1)c1ccccc1 | i | i | nt | i | i | i
CN(C)c1ccc(/C=C2/C(=N\O)C3CCN2CC3)cc1 | 2.82µM | ? | nt | 19µM | ? | ?
Cc1cccc(OCCCn2c(=O)oc3ccccc32)c1 | i | ? | i | ? | i | ?
C[C@@H]1C(=O)O[C@@H]2C[C@]34[C@H]5C[C@@H](C(C)(C)C)[C@@]36[C@@H](OC(=O)[C@@H]6O)O[C@@]4(C(=O)O5)[C@@]12O | nt | nt | i | nt | nt | nt
CCOc1cc(C=O)ccc1O | nt | i | i | nt | nt | i
COc1cccc(N2C(=O)NC(=O)/C(=C/c3ccc4c(c3)Cc3ccccc3-4)C2=O)c1 | i | i | i | 21.3µM | i | ?
O=C(O)[C@H](Cc1cnc[nH]1)N1C(=O)c2ccccc2C1=O | nt | nt | i[9.22 µM] | nt | nt | nt
O=C1N=C(N2CCCCC2)SC1=C1CCCCC1 | 2.82µM | 16.4µM | i | 13.5µM | ? | ?
O=C(c1cc2c(s1)-c1ccccc1OC2)N1CCC2(CC1)OCCO2 | 0.891µM | ? | 5.62µM | 6.75µM | ? | ?
C/C(=N\OC(=O)NC(C)C)c1sc(-c2ccccc2)nc1C | ? | i | i | ? | 3.98µM | ?
CCN1CCN(c2nc3ccccc3s2)CC1 | 2µM | ? | 11.2µM | 10.7µM | 2.24µM | ?
CN(C)C(=O)Nc1ccc(Cl)cc1 | nt | nt | i | nt | nt | nt
CC1=C(O)C(=O)C=C2C1=CC=C1[C@]2(C)CC[C@@]2(C)C3C[C@](C)(C(=O)O)CC[C@@]3(C)CC[C@@]12C (some centres undefined) | nt | nt | i | nt | nt | nt
O=C(N/N=C/c1c(O)n(Cc2ccco2)c(=O)[nH]c1=O)c1ccccc1 | i | i | nt | ? | i | ?
COc1cc(/C=C2/C(=O)NC(=O)N(c3ccccc3)C2=O)ccc1O | i | i | i | ? | i | i
SMILES | Rab9 prom act | ELG1 genotox | SMN2 splice enh | FLuc modulator | NPC1 promoter act | ELG1 repair inh
COc1ccc2c(c1)CCc1c(C(=O)Nc3c(C)nn(Cc4ccccc4C)c3C)noc1-2 | nt | nt | i | ? | nt | nt
COc1ccccc1N(CC(=O)NC1CCCC1)C(=O)c1cnn(C(C)C)c1 | ? | i | ? | 15.1µM | ? | ?
CCOc1ccccc1-n1c(O)c(C=Nc2ccc(N(CC)CC)cc2)c(=O)[nH]c1=O | i | i | i | 19µM | i | i
Cc1c(C(c2ccc(Br)cc2)c2c(O)c3ccccc3oc2=O)c(=O)n(-c2ccccc2)n1C (centres undefined) | i | i | i | 12µM | i | i
COC(=O)C(O)(c1ccc(NC(=O)NC2CCCCC2)cc1)C(F)(F)F (centres undefined) | ? | ? | ? | 12µM | ? | ?
Cc1cc(C(=O)Nc2ccc(CC(=O)O)cc2)c(C)o1 | i | i | nt | 10.7µM | i | i
COc1ccccc1/C=C1\C(=O)NC(=S)N(c2ccccc2)C1=O | i | i | nt | i | i | i
CCNC(=O)O/N=C(\C)c1sc(-c2ccc(Cl)cc2)nc1C | 3.55µM | ? | i | 2.69µM | 1.41µM | ?
O=C(Cc1ccccc1)N1CCN(Cc2ccc(F)cc2)CC1 | i | i | nt | i | i | i
O=[As](O)(O)c1ccc(N=Nc2ccc([As](=O)(O)O)cc2)cc1 | nt | nt | i[9.22 µM] | nt | nt | nt
CN1C(=O)c2ccccc2Sc2ccc(C(=O)N3CCC4(CC3)OCCO4)cc21 | i | i | i | i | i | i
Nc1nc(N)c(Cn2ccnc2)c(=O)[nH]1 | nt | nt | i[9.22 µM] | nt | nt | nt
